Results as given in PubChem BioAssay AID720518 (National Center for Advancing Translational Sciences (NCATS), 2013).
Results filed as inconclusive are left out. Where a call stands in place of a potency, no number is given. Activity calls are given as the source filed them. Calls come from the whole dose curve.

test: qHTS for Inhibitors of Cell Surface uPA Generation: Wild-type Protective Antigen (WT-PrAg) Counterscreen for Cherry-picked Compounds; settings: cells, WT protective antigen toxicity counterscreen; series mostly up to 115 µM
Potency is the fitted concentration of half-maximal effect.

Structure (SMILES) | Potency
CSCC[C@H](NC(=O)[C@H](Cc1ccccc1)n1c(=O)[nH]c2ccccc2c1=O)C(=O)N1CCC[C@H]1C(=O)O | inactive
Cc1ccc(C(=O)NNC(=O)CNc2cccc(Cl)c2)cc1 | inactive
Cn1c(SCC(=O)NNC(=O)c2ccc(Br)cc2)nnc1-c1cccnc1 | inactive
CCCCn1c(N)c(N(Cc2ccccc2OC)C(=O)COc2ccc(C)cc2)c(=O)[nH]c1=O | inactive
CCc1ccccc1N(CC(=O)N1CCCC1)S(C)(=O)=O | inactive
Cc1cc(C)n(C(=O)c2cccc([N+](=O)[O-])c2)n1 | inactive
COc1ccccc1N1CCN(Cc2ccc(SC)cc2)CC1 | inactive
N#CCCN(C(=O)COC(=O)c1ccc2c(c1)NC(=O)CS2)c1ccc2c(c1)OCCO2 | inactive
CCN(CC)S(=O)(=O)c1ccc(NC(=S)Nc2ccc(F)cc2)cc1 | inactive
Cc1cccc(N2CCN(Cc3ccc(Br)o3)CC2)c1C | inactive
Cn1c(SCC(=O)NCCc2ccccc2)ncc(C(=O)Nc2ccc(F)cc2)c1=O | inactive
CCN(C(=O)c1c(C)noc1C)c1c(N)n(Cc2ccccc2)c(=O)[nH]c1=O | inactive
C=CCOC(=O)C1=C[C@H](c2ccc(C(F)(F)F)cc2)[C@@H](CCCO)[C@H](OCC)O1 | inactive
COc1ccc(Nc2nc(-c3ccccc3)c(C(=O)Nc3cccnc3)s2)cc1 | inactive
O=c1[nH]c(SCc2cccc(Cl)c2)nc2ccccc12 | inactive
CCN(CC)CCCNC(=O)c1cn(C)c(=O)c2c1c1ccccc1n2C | inactive
CCOc1ccc(Cl)cc1/C=N/NC(=O)c1ccccc1 | inactive
CN(CCC#N)C(=S)Nc1ccc(Oc2ccccc2)cc1 | inactive
Cc1ccc(NC(=O)CS(=O)Cc2nc(-c3ccc(C)cc3)oc2C)cc1 (stereo not given) | inactive
COCCNC(=O)COCc1cc(-c2ccc3c(c2)OCO3)on1 | inactive

Structure (SMILES) | Potency
O=C1c2ccccc2[C@@H]2C[C@H](NC34CC5CC(CC(C5)C3)C4)[C@@H](O)CCN12 | inactive
C/C(=N\NC(=S)NC(C)C)c1ccc(Cl)s1 | inactive
O=C(NCC1CCCO1)c1c(O)c2cccc3c2n(c1=O)CCC3 (stereo not given) | inactive
Cc1ccc(Cl)c(N/C=C/C(=O)c2ccccc2)c1 | inactive
COc1cccc2c1Oc1ncccc1N(C(=O)CCC(=O)NCc1ccc(C)cc1)C2 | inactive
Cc1cccc(C(=O)NC2CCN(CC(=O)N3CCOCC3)CC2)c1 | inactive
COCCOC(=O)C1=C(C)NC(=O)NC1c1cccc2ccccc12 (stereo not given) | inactive
COc1ccc(NS(=O)(=O)c2cc3c(cc2C)NC(=O)CO3)c(OC)c1 | inactive
OCCN(Cc1ccccc1)CC(O)COc1ccc2c(c1)OCO2 (stereo not given) | inactive
COCCN(C(=O)CSc1nnc(-c2ccncc2)n1C)c1c(N)n(CC(C)C)c(=O)[nH]c1=O | inactive
CCCCCOC(=O)C1=C(C)NC(=O)NC1c1ccccc1 (stereo not given) | inactive
Clc1ccccc1N1CCN(c2ncnc3nc[nH]c23)CC1 | inactive
CCCCNC(=O)C1CCN(S(=O)(=O)c2c(C)noc2/C=C\c2ccc(OC)cc2)CC1 | inactive
N#Cc1cccc(NC(=O)Cn2cnc(S(=O)(=O)N3CCOCC3)c2)c1 | inactive
COc1ccc(CCNC(=O)CSc2nc(N)c3c(C)c(C)oc3n2)cc1OC | inactive
CC1CC(C)(C)Nc2ccc(N=O)cc21 (stereo not given) | inactive
Cc1cc(-c2ccccc2)nc(N/N=C/c2ccc(N(C)C)cc2)n1 | inactive
CC1(C)CC(=O)C=C(c2ccc3ccccc3c2)C1 | inactive
COC(=O)CSc1nc(N2CCOCC2)c2c(c1C#N)CCCC2 | inactive
O=C1C=CC(O)(c2cc(=O)c3c(O)cc(O)cc3o2)C=C1 | 16.5 µM (active)
